# HepG2 tox – kills HepG2 cells in TGF-b inhibitor counter-screen | 410,000 compounds, 0.76% hits | HepG2 CAGA-GFP viability, ATP luminescence, 18 h | Potency, µM (series often up to 46.1 µM), for inactives: at the top dose activity change, negative = cytotoxicity, usual class: cytotoxic; note: potency is the fitted concentration of half-maximal effect
#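 HepG2 CAGA-GFP cells (1000/well, DMEM with 1% FBS) received compound, then TGF-beta at 500 pg/mL final, and were incubated 18 hours at 37 degrees C. Viability was read by CellTiter-Glo luminescence. Media-only wells were set as complete cell-killing and DMSO as no toxicity.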
# TDP1 inh – blocks human tyrosyl-DNA phosphodiesterase 1; Q9NUW8; recombinant TDP1, AlphaScreen DNA substrate cleavage; Potency, µM (doses to about 130 µM), without a hit: top-dose activity change, negative = inhibition, actives largely listed as inhibitors; 350,000 compounds, 0.28% hits; AID 485290; note: potency is the fitted concentration of half-maximal effect; % is set by controls: 0 for no effect and ±100 for the full control effect; nearly all actives have a fitted effect of over 40% in size
# Target sequence (Q9NUW8 whole entry, looked up): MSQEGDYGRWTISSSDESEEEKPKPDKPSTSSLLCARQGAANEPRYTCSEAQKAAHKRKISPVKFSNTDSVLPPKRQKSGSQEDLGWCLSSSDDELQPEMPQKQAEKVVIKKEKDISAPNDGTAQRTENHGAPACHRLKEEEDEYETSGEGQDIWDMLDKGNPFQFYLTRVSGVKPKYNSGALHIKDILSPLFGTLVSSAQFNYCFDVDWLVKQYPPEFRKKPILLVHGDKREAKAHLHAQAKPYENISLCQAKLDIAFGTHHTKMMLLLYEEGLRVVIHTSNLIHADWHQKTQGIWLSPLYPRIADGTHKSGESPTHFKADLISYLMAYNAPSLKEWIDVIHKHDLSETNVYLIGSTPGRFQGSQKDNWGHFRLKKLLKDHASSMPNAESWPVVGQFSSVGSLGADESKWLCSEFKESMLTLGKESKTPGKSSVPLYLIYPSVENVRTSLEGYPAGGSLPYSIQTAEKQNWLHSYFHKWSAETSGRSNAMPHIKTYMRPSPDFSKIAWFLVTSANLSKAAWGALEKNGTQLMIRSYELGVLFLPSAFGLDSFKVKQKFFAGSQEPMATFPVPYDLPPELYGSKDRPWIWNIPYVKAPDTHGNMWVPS
#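 Here, a 5' biotin and 3' phosphotyrosine-FITC DNA oligonucleotide reports Tdp1 activity: intact substrate bridges AlphaScreen beads, while cleavage leaves a 3' phosphate and drops signal. All incubations at room temperature.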
# TGFb inhibitor – blocks TGF-b signaling; HepG2 CAGA-GFP TGF-b/SMAD3 reporter, GFP fluorescence, 18 h; TGF-beta stimulated, 500 pg/mL final; 410,000 compounds, 1.2% hits; Potency, µM (series often up to 46.1 µM), for the others: at the highest dose activity, negative = inhibition, most hits filed as inhibitors; note: potency is the fitted concentration of half-maximal effect; % is set by controls: 0 for no effect and ±100 for the full control effect; nearly all actives have a fitted effect of over 65% in size
#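 First, reporter cells (HEPG2 CAGA-GFP) rested 2 h at 37 degrees C. Next, compounds were pinned in and TGF-beta added to 500 pg/mL final. After 18 h, GFP was imaged per cell and summed per well.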
# DT40 TDP1 CPT – growth inhibition of DT40 Tdp1-/-;hTDP1 cells with camptothecin (screen for TDP1 inhibitors); chicken DT40 Tdp1-/-;hTDP1 cells + 20 nM CPT, ATP luminescence, 48 h; Potency, µM (top dose mostly 46.2 µM), without a hit: at the top dose activity change, negative = growth inhibition, hits mostly inhibitors; 420,000 compounds, 12% hits; AID 686979; note: potency is the fitted concentration of half-maximal effect; % is set by controls: 0 for no effect and ±100 for the full control effect; nearly all actives have a fitted effect of over 55% in size
#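 Chicken DT40 Tdp1-/- cells stably complemented with human TDP1 were seeded at 400 cells/well in medium containing 20 nM camptothecin, exposed to pin-transferred compounds, and grown at 37 °C for at least 48 hr. Viability was read as ATP luminescence.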
# DT40 TDP1 no CPT – qHTS for Inhibitors of human tyrosyl-DNA phosphodiesterase 1 (TDP1): qHTS in cells in absence of CPT; DT40 Tdp1-/- hTDP1 cells, no CPT, ATP luminescence, 48 h; 420,000 compounds, 15% hits; Potency, µM (doses to about 46.2 µM), for the others: top-dose activity change, negative = growth inhibition, usual class: inhibitors; note: potency is the fitted concentration of half-maximal effect; % is set by controls: 0 for no effect and ±100 for the full control effect; nearly all actives have a fitted effect of over 55% in size
#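 Camptothecin absent (DMSO only). Human TDP1-complemented DT40 knockout cells, 400 cells/well, 37 °C for minimum 48 hr; ATP measured via CellTiter-Glo, 30 min dark incubation, luminescence.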
# IL-1B inflam inh – blocks inflammasome-driven IL-1 beta release; THP-1 LPS/ATP IL-1B secretion, AlphaLISA, 16 h; stronger effect = lower value; AID 743279; activity change, % at 57.5 µM; 360,000 compounds, 4.7% hits; in the data active = activity change below about -50%; inconclusive = mostly about -30% to -49%; note: % is set by controls: 0 for no effect and ±100 for the full control effect
#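 THP-1 cells pretreated 1 hr with compounds (up to 57.5 uM final), then stimulated with LPS (250 ng/mL final) plus ATP (1.25 mM final); secreted IL-1B measured by AlphaLISA after 16 hr, decreased signal indicating inhibition.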
# * marks the source's active call; other numbers are inactive results; ? = inconclusive; nt = no result shown; [ ] = dose if it differs, or a comment. The list is not random: actives were taken first. Their share in the collection is about 18%. Unless noted, calls come from the whole dose curve; as a rule, active = well fitted curve in the direction sought with a large enough effect; inconclusive = small, poorly fitted or top-dose-only effect, or another doubt; inactive = no such curve, though single readings can be large; an effect the other way counts as inactive or inconclusive.
SMILES,HepG2 tox,TDP1 inh,TGFb inhibitor,DT40 TDP1 CPT,DT40 TDP1 no CPT,IL-1B inflam inh
O=C(/C=C/c1ccccc1)c1ccc(NC2=NCCCS2)cc1,-66%,3%,?,15µM*,12µM*,-102*
CCOc1ccc(-n2c(=O)c3sccc3n(CC(=O)Nc3cccc(OC)c3)c2=O)cc1,-6%,?,-7%,?,-23%,-4
COc1cccc(/C=N/N=C(\N)c2nonc2N)c1O,-18%,2%,-5%,0.0065µM*,0.92µM*,-22
CCCn1c(=N)c(C(=O)NC2CCCCC2)cc2c(=O)n3cc(C)ccc3nc21,-2%,nt,235%,0%,9%,nt
O=C(CSc1n[nH]c(-c2cccs2)n1)NCCc1ccccc1,2%,-3%,0%,?,?,25
COc1ccc(S(=O)(=O)N(CC(=O)Nc2ccc(OC)cc2OC)c2ccc(Cl)cc2)cc1,-31%,nt,0%,23µM*,26µM*,nt
CCCNC(=O)c1cc(C2CCCN(C(=O)c3cc(C(C)(C)C)nn3C)C2)on1 (stereo not given),-10%,nt,0%,?,?,19
Nc1c(Cl)cc(C2=NCCn3nc4cc(C(F)(F)F)ccc4c32)cc1Cl,-46%,4%,?,21µM*,21µM*,?
Cc1ccc(CN2CCN(/N=C/c3cccs3)CC2)cc1,-2%,10%,-18%,-17%,-14%,14
O=c1cnc2cnc(N3CCNCC3)nc2n1Cc1ccc(F)cc1,nt,nt,nt,1%,-5%,nt
O=C(Cc1cccs1)Nc1nc(-c2ccc(F)c(F)c2)cs1,-18%,2%,-4%,8.2µM*,1.5µM*,nt
COc1cc(C(=O)Oc2cc(C)cc(C)c2)cc(OC)c1OC,11%,2%,8%,-3%,-2%,16
C/C(CCN1CCCCc2nc(C)c(C)cc21)=N\OC[C@@H](C)[C@H](OCc1ccccc1)C(C)C,nt,1%[21 µM],nt,nt,nt,nt
Cc1ccc(S(=O)(=O)NCCNC(=O)CN2CCOCC2)cc1,0%,nt,3%,11%,-1%,-1
O=[N+]([O-])c1ccc(Nc2nc(NCCN3CCOCC3)nc(Nc3ccc(Cl)cc3)n2)cc1,-77%,nt,?,14µM*,10µM*,nt
CN(C)c1ccc(C(C(=O)NCc2ccccc2)N(Cc2cccnc2)C(=O)c2snc(C(N)=O)c2N)cc1 (stereo not given),-4%,16%,23%,21µM*,16µM*,-19
CCC(=O)N1CCc2cc(S(=O)(=O)CCC(=O)N(C)c3ccc(OC)cc3)ccc21,-2%,4%,?,-5%,3%,-21
Cc1ccccc1NC(=S)NNc1ncc(C(F)(F)F)cc1Cl,-23%,10%,-9%,-11%,-26%,-9
O=C(Nc1ccncc1)c1c(F)c(F)c(F)c(F)c1F,-8%,nt,20%,-10%,-29%,-96*
CC1CCN(C(=O)c2ccc(N3CCOCC3)c([N+](=O)[O-])c2)CC1,-18%,2%,-14%,-30%,?,-4
CCOc1ccc2nc(N3CCN(C(=O)c4ccc(S(=O)(=O)CC)cc4)CC3)sc2c1,-12%,5%,1%,18µM*,18µM*,nt
c1ccc(-c2ccc(C3=Nn4c(nnc4-c4cccs4)SC3)cc2)cc1,-8%,4%,-29%,?,?,24
CCOC(=O)C(=O)Nc1ccc(OCc2ccccc2)cc1,8%,5%,-24%,-4%,-3%,9
COc1ccc(-c2nc(SC(C)C(=O)NCC3CCCO3)n[nH]2)cc1 (stereo not given),1%,0%,-7%,8.2µM*,9.2µM*,38

# Source: PubChem BioAssay
